Targets include Hsp53 (Homo sapiens, UniProt P04637 1-393); Xlp53 (Xenopus laevis, UniProt Q7T1D0 1-362); Mmp53 (Mus musculus, UniProt P02340 1-390).
Common to all, as to experiment: fluorescence anisotropy competition titration; 25 mM sodium phosphate (purification buffer pH 7.2), 225 mM NaCl, 10% v/v glycerol, 5 mM DTT, 0.2 mg/mL BSA, 22 C; low values mean tight binding
Common to all, as to details: protein: recombinant; tags: N-terminal 6xHis-lipoyl-TEV tag, cleaved; chain copies: 4; dsDNA, one strand shown
A general note: In fluorescence polarisation assays a small probe gives low polarisation when free and higher when bound to something large.

The target of a further assay is T1, Dmp53 (Drosophila melanogaster, UniProt Q9N6D8 1-385).
T1 sequence: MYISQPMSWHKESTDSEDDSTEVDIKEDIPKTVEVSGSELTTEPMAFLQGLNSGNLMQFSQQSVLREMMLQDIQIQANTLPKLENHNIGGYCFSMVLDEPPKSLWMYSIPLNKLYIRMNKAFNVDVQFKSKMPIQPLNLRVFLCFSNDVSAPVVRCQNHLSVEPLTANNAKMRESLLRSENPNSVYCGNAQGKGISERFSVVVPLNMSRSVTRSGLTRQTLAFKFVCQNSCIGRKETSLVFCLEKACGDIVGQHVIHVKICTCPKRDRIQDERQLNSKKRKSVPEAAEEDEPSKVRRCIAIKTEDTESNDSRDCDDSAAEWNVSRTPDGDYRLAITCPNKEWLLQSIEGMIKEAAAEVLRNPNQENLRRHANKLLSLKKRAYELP

Another assay addresses T2, Drp53 (Danio rerio, UniProt P79734 1-373).
T2 sequence: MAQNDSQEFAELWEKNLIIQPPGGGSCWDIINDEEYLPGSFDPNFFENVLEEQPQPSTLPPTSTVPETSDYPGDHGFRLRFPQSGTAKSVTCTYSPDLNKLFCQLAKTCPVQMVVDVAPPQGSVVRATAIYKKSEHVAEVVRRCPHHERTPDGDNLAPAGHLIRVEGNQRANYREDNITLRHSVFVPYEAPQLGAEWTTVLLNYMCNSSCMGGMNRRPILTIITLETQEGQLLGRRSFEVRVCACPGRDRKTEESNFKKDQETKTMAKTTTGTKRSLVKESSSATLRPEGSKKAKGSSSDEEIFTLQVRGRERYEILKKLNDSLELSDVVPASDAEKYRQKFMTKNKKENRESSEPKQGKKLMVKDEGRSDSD

A further assay concerns the target T3, ΔNp63α (Homo sapiens, UniProt Q9H3D4-2 1-586).
T3 sequence: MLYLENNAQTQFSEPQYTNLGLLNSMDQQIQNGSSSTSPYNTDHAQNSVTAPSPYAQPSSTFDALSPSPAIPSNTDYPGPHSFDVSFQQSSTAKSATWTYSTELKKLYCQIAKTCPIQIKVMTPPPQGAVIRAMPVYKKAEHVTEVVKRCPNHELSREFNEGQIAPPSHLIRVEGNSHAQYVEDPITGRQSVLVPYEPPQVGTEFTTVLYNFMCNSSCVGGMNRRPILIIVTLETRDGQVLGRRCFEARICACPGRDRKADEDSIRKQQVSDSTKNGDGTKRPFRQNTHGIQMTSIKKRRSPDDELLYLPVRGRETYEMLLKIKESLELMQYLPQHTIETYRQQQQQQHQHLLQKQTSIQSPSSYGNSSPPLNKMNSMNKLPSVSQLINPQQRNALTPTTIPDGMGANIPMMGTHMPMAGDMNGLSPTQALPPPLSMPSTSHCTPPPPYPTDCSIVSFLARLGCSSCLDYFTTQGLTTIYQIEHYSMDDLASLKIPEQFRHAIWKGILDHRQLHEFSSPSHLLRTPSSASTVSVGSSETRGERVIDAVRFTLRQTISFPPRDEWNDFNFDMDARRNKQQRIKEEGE

The target in another assay is T4, ΔNp63β (Homo sapiens, UniProt Q9H3D4-4 1-461).
T4 sequence: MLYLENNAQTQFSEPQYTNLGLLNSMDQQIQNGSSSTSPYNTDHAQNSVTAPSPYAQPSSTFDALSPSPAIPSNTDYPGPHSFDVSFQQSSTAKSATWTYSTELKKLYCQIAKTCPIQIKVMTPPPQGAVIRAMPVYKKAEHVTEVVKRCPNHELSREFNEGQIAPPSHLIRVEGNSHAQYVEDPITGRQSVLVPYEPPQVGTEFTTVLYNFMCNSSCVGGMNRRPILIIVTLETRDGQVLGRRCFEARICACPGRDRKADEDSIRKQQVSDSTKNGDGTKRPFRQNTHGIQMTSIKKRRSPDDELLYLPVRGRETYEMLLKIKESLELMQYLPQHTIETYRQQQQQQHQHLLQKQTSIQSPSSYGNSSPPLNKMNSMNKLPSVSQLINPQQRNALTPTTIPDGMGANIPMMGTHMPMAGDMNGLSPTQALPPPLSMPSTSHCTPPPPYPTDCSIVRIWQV

The target in another assay is T5, ΔNp63γ (Homo sapiens, UniProt Q9H3D4-6 1-393).
T5 sequence: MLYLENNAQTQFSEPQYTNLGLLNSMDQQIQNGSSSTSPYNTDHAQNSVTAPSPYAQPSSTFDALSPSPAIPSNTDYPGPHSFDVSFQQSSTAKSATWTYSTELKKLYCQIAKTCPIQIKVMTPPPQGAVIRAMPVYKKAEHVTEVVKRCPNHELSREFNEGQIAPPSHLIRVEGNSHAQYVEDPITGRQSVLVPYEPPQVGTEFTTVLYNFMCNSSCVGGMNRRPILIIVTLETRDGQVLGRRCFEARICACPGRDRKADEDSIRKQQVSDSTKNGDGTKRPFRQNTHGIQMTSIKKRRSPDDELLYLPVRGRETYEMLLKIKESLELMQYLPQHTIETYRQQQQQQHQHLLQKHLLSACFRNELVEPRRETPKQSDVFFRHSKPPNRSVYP

A further assay deals with T6, ΔNp73β (Homo sapiens, UniProt O15350-9 1-450).
T6 sequence: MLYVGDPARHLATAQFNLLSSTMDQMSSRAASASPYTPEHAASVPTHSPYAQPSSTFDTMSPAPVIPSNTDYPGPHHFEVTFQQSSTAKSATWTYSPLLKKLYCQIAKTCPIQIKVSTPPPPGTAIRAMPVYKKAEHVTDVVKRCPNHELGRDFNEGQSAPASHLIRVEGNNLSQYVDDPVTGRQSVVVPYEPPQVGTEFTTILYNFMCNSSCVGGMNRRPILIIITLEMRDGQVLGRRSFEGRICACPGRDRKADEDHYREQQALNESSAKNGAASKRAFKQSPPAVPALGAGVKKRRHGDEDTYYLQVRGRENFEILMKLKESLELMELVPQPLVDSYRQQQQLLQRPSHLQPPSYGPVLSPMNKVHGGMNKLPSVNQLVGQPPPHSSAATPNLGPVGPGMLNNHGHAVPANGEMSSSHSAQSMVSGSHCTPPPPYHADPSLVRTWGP

The target in the next assay is T7, p73CT (Homo sapiens, UniProt O15350 104-383).
T7 sequence: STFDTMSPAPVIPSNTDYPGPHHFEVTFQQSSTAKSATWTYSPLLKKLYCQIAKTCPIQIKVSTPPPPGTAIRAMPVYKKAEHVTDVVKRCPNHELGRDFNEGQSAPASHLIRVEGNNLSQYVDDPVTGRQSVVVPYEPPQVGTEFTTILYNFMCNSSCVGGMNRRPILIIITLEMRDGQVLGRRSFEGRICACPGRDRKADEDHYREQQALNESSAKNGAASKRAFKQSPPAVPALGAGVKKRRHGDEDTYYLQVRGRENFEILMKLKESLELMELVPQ

Hsp53, sequence (P04637 whole entry): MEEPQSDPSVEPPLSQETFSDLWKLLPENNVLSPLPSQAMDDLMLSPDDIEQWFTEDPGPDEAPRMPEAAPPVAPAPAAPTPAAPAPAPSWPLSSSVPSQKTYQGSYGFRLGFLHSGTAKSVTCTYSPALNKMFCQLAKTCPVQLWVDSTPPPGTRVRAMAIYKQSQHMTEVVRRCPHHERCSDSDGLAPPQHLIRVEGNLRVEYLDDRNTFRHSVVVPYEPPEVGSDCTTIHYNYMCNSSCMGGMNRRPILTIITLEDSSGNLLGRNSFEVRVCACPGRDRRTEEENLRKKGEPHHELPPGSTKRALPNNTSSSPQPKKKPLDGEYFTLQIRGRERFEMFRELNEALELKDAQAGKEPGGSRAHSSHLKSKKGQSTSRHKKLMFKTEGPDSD
Xlp53, sequence (Q7T1D0 entry or part of it): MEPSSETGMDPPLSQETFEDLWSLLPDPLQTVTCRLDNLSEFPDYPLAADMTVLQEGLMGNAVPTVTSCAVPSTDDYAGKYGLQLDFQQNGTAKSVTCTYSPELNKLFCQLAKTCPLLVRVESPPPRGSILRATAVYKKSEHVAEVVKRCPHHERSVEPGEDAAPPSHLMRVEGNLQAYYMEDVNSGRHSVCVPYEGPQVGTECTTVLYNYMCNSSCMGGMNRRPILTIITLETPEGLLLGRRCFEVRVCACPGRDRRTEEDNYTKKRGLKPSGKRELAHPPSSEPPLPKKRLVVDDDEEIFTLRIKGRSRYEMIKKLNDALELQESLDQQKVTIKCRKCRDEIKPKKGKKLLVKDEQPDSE
Mmp53, sequence (P02340 whole entry): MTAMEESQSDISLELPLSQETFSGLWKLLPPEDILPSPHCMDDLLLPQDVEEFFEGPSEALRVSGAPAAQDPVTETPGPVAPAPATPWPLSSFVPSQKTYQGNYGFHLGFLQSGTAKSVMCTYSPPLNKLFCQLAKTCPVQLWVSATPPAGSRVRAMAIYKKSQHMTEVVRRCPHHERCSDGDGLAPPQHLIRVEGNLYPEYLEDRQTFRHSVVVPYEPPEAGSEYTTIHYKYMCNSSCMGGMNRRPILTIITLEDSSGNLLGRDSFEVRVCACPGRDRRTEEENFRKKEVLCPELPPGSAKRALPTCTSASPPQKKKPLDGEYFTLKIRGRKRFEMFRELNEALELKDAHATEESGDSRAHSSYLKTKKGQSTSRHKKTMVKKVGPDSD

Regarding CGCGAACATGTCCGGACATGTCCCGC, the binding signal worked out at 0 delta log10 Kd with Dmp53; 0.08 delta log10 Kd with Drp53; 0.05 delta log10 Kd with Hsp53; 0.01 delta log10 Kd with Xlp53; 0 delta log10 Kd with ΔNp63α; 0.02 delta log10 Kd in the assay with ΔNp63β. Also, the binding signal was found to be 0.1 delta log10 Kd with ΔNp63γ, 0.03 delta log10 Kd with ΔNp73β, 0.08 delta log10 Kd in the assay with Mmp53 and 0.05 delta log10 Kd in the assay with p73CT.
Turning to CGCGGACAGGTCCGGACATGTCCCGC, the binding signal in the assay with Dmp53 is 0.35 delta log10 Kd; in the assay with Drp53, 0.65 delta log10 Kd; with Hsp53, 0.36 delta log10 Kd; with Xlp53, 0.41 delta log10 Kd; with ΔNp63α, 0.17 delta log10 Kd; in the assay with ΔNp63β, 0.43 delta log10 Kd. The binding signal with ΔNp63γ turned out to be 0.43 delta log10 Kd; with ΔNp73β it was 0.49 delta log10 Kd; with Mmp53, 0.4 delta log10 Kd; in the assay with p73CT it was 0.41 delta log10 Kd.
For the sequence CGCGGACATTTCCGGACATGTCCCGC, the binding signal with Dmp53 was 1.55 delta log10 Kd; in the assay with Drp53, 1.37 delta log10 Kd; with Hsp53, 0.44 delta log10 Kd; with Xlp53, 0.88 delta log10 Kd; in the assay with ΔNp63α, 1.1 delta log10 Kd; with ΔNp63β, 1.2 delta log10 Kd. Also, the binding signal with ΔNp63γ is 1.46 delta log10 Kd; in the assay with ΔNp73β, 1.43 delta log10 Kd; in the assay with Mmp53, 0.65 delta log10 Kd; in the assay with p73CT, 1.58 delta log10 Kd.
CGCGGTCATGTCCGGACATGTCCCGC: the binding signal in the assay with Dmp53 came to 0.36 delta log10 Kd; in the assay with Drp53, 0.48 delta log10 Kd; with Hsp53, 0.42 delta log10 Kd; in the assay with Xlp53 it was 0.35 delta log10 Kd; with ΔNp63β it was 0.53 delta log10 Kd; in the assay with ΔNp63γ, 0.49 delta log10 Kd. In the assay with Mmp53, the binding signal was 0.29 delta log10 Kd.
For CGCGGAGATGTCCGGACATGTCCCGC, the binding signal with Dmp53 was determined as 1.2 delta log10 Kd; with Drp53, 0.95 delta log10 Kd; with Hsp53, 0.74 delta log10 Kd; with Xlp53, 1.07 delta log10 Kd; with ΔNp63α it was 0.84 delta log10 Kd; in the assay with ΔNp63β, 1.29 delta log10 Kd. Moreover, the binding signal with ΔNp63γ was 1.19 delta log10 Kd; with ΔNp73β, 1.32 delta log10 Kd; with Mmp53 it was 0.4 delta log10 Kd; with p73CT, 1.18 delta log10 Kd.
Regarding CGCGGACATGTGCGGACATGTCCCGC, the binding signal in the assay with Dmp53 was found to be 0.23 delta log10 Kd; with Drp53, 0.54 delta log10 Kd; in the assay with Hsp53, 0.49 delta log10 Kd; in the assay with Xlp53, 0.57 delta log10 Kd; with ΔNp63α, 0.3 delta log10 Kd; in the assay with ΔNp63β it was 0.46 delta log10 Kd. The binding signal with ΔNp63γ was determined as 0.49 delta log10 Kd; in the assay with ΔNp73β, 0.65 delta log10 Kd; with Mmp53, 0.36 delta log10 Kd; with p73CT, 0.53 delta log10 Kd.
Consider CGCGGACATATCCGGACATGTCCCGC, for which the binding signal with Dmp53 turned out to be 0.98 delta log10 Kd; in the assay with Drp53, 1.14 delta log10 Kd; with Hsp53, 0.83 delta log10 Kd; with Xlp53 it was 1.01 delta log10 Kd; with ΔNp63α it was 0.92 delta log10 Kd; with ΔNp63β, 1.2 delta log10 Kd. In addition, the binding signal was 1.31 delta log10 Kd with ΔNp63γ, 1.32 delta log10 Kd with ΔNp73β, 0.63 delta log10 Kd with Mmp53 and 1.44 delta log10 Kd with p73CT.
For the sequence CGCGGACATGTACGGACATGTCCCGC, the binding signal in the assay with Dmp53 was determined as 0.07 delta log10 Kd; in the assay with Drp53, 0.39 delta log10 Kd; with Hsp53, 0.34 delta log10 Kd; with Xlp53, 0.35 delta log10 Kd; in the assay with ΔNp63α, 0.15 delta log10 Kd; with ΔNp63β it was 0.29 delta log10 Kd. For the same sequence, the binding signal with ΔNp63γ is 0.32 delta log10 Kd; with ΔNp73β it was 0.4 delta log10 Kd; with Mmp53, 0.27 delta log10 Kd; with p73CT it was 0.36 delta log10 Kd.

The record behind these values is article PMC2807882, “Conservation of DNA-binding specificity and oligomerisation properties within the p53 family”.
